Reference: PubChem BioAssay (NCATS)
Results filed as inconclusive are left out. A call without a number means that no potency is given here. The source made the active and inactive calls. The call rests on the fitted dose curve; in most records, active means well fitted inhibition curve with a large enough effect; inconclusive means small, poorly fitted or top-dose-only effect; inactive means no such curve, though single readings can be large or run the other way.

The molecules below were run on Zika virus NS2B-NS3 protease (linked construct) (assay: Primary screen NINDS Rhodamine qHTS for Zika virus inhibitors (AID 1347160; further: nearly all actives have a fitted effect of over 55% in size)). Conditions: purified NS2B-NS3 protease, Rhodamine110 substrate fluorescence; series mostly up to 57.1 µM.
Method in brief: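 Each compound, titrated, sat 15 min with 25 nM linked protease before 1.5 microM Rhodamine110 substrate went in. Fluorescence gain over the next 15 min, in pH 8.0 Tris with Tween 20, gave Hill-fitted curves.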
In the case of CCCn1cc2c(nc(NC(=O)Nc3ccc(OC)cc3)n3nc(-c4ccco4)nc23)n1, the Potency is reported as “inactive”. For Fc1ccc(N2CCN(CCC3OCCc4ccccc43)CC2)cc1 (configuration not stated), the Potency was “inactive”. For CCC(C)CNCC(=O)N1CCC2SC=CC2C1COc1cccc(C)c1 (configuration not stated), the Potency was “inactive”. CCCCNc1ncc(C(=O)NCc2ccc(-n3ccnc3)cc2)c(NC2CCC(O)CC2)n1 (configuration not stated) was tested, and the Potency was “inactive”. In the case of Cc1cc2c(N3CCCC3)nc(N3CCCC3)nc2n1C, the Potency is reported as “inactive”. For O=C(NC1CCC1)c1ccc(C#Cc2cccc(F)c2)nc1, the Potency was “inactive”. In the case of CCOc1nc(NC(=O)Cc2cc(OC)ccc2OC)cc(N)c1C#N, the Potency is reported as “inactive”.
